Assays:
[1] = tested on: Vero E6 infected with SARS-CoV-2; experiment: morphology score (similarity to uninfected cells); higher = more like uninfected cells; conditions: 24 h
[2] = tested on: Vero E6 infected with SARS-CoV-2; experiment: SARS-CoV-2 infection rate relative to infected DMSO; higher = more infection, active = 60 or less; conditions: 24 h

Row | SMILES | morphology score [1] | SARS-CoV-2 infection rate [2]
1 | C[C@H]1[C@H](OC(=O)CCC(=O)O)O[C@@H]2O[C@@]3(C)CC[C@H]4[C@H](C)CC[C@@H]1[C@@]24OO3 [artesunate] (0.833333 µM) | 0.157 | 97% (inactive)
2 | O=C(O)c1ccc(-n2nc(-c3ccccc3O)nc2-c2ccccc2O)cc1 [deferasirox] (0.833333 µM) | 0.0304 | 114% (inactive)
3 | CN1[C@@H]2CC[C@H]1C[C@@H](OC(=O)c1c[nH]c3ccccc13)C2 [tropisetron] (10 µM) | -0.0266 | 102% (inactive)
4 | O=S1(=O)CCN(CN2CCS(=O)(=O)NC2)CN1 [taurolidine] (10 µM) | -0.0437 | 109% (inactive)
5 | CCC(=O)NC[C@H](Cc1ccc(OCCc2nc(-c3ccccc3)oc2C)cc1)N/C(C)=C\C(=O)c1ccc(C(F)(F)F)cc1 (10 µM) | -0.0333 | 110% (inactive)
6 | C[N+](C)(C)CCCCCC[N+](C)(C)C [hexamethonium] (10 µM) | -0.257 | 114% (inactive)
7 | C[C@]12C=CC(=O)N[C@@H]1CC[C@@H]1[C@@H]2CC[C@]2(C)[C@@H](C(=O)Nc3cc(C(F)(F)F)ccc3C(F)(F)F)CC[C@@H]12 [dutasteride] (10 µM) | 0.111 | 111% (inactive)
8 | CSc1nc(-c2ccc(F)cc2)c(-c2ccnc(N[C@@H](C)c3ccccc3)c2)[nH]1 (10 µM) | -0.159 | 107% (inactive)
9 | CN1c2c([nH]c(N)nc2=O)NC[C@@H]1CNc1ccc(C(=O)N[C@@H](CCC(=O)O)C(=O)O)cc1 [metafolin] (10 µM) | 0.0144 | 115% (inactive)
10 | CCCn1c(=O)c2nc(-c3ccccc3)[nH]c2n(CCC)c1=O [1,3-dipropyl-8-phenylxanthine] (10 µM) | 0.102 | 104% (inactive)
11 | Cc1nc2ccccc2n1Cc1ccc(Cl)cc1 [chlormidazole] (10 µM) | -0.099 | 118% (inactive)
12 | N#CN1CCCC1 [pyrrolidine-1-carbonitrile] (10 µM) | 0.254 | 92% (inactive)
13 | C=C1CC[C@@H]2[C@](C)(CO)[C@H](O)CC[C@@]2(C)[C@@H]1C/C=C1/C(=O)OC[C@H]1O [andrographolide] (0.833333 µM) | 0.123 | 106% (inactive)
14 | COc1ccc2c(c1OC)C(=O)O[C@@H]2[C@H]1c2cc3c(cc2CCN1C)OCO3 [hydrastine-(1R,9S)] (10 µM) | -0.0178 | 108% (inactive)
15 | O=c1[nH]c(=O)n([C@H]2CCCO2)cc1F (racemic) [ftorafur] (10 µM) | -0.016 | 116% (inactive)
16 | Cn1c(=O)c2c(ncn2CC(=O)O)n(C)c1=O [acefylline] (10 µM) | 0.124 | 100% (inactive)
17 | O=c1[nH]c(=O)n([C@H]2C[C@H](O)[C@@H](CO)O2)cc1Br [broxuridine] (0.833333 µM) | 0.0347 | 108% (inactive)
18 | O=C(O)CCCc1c[nH]c2ccccc12 [3-indolebutyric-acid] (10 µM) | 0.123 | 114% (inactive)
19 | CN1C(=O)N(c2cc(Cl)cc(Cl)c2)C(=O)[C@@]1(C)Cc1ccc(Br)cc1 (10 µM) | 0.25 | 96.5% (inactive)
20 | O[C@H]1[C@H]2[C@H](O)CCCN2C[C@H]1O [swainsonine] (10 µM) | -0.0751 | 97% (inactive)

Row | SMILES | morphology score [1] | SARS-CoV-2 infection rate [2]
21 | CCc1ccc(/C=C/C(=O)Nc2ccc(C(C)=O)cc2)o1 [heclin] (10 µM) | 0.263 | 77% (inactive)
22 | CC(=O)OCC(=O)[C@@]1(O)CC[C@H]2[C@@H]3CCC4=CC(=O)CC[C@]4(C)[C@H]3C(=O)C[C@@]21C [cortisone-acetate] (10 µM) | -0.0698 | 87.5% (inactive)
23 | N#C/C(=C1/SC[C@@H](c2ccc(Cl)cc2Cl)S1)n1ccnc1 [luliconazole] (10 µM) | 0.0257 | 104% (inactive)
24 | CC(C)(C)c1cc(C=C(C#N)C#N)cc(Br)c1O (10 µM) | 0.14 | 108% (inactive)
25 | COc1cccc(C(=O)CCN[C@@H](C)[C@H](O)c2ccccc2)c1 [oxyfedrine] (10 µM) | 0.217 | 102% (inactive)
26 | Cc1ccnc2c1NC(=O)c1cccnc1N2C1CC1 [nevirapine] (10 µM) | 0.173 | 104% (inactive)
27 | O=C(NC1CCOCC1)c1ccc(-c2cc(-c3c[nH]nc3-c3ccccn3)ccn2)cc1 (10 µM) | -0.0411 | 114% (inactive)
28 | Nc1nc(F)nc2c1ncn2[C@@H]1O[C@H](CO)[C@@H](O)[C@@H]1O [fludarabine] (10 µM) | -0.0436 | 107% (inactive)
29 | O=C(Nc1nc2ccc(NC(=O)C34CC5CC(CC(C5)C3)C4)cc2s1)c1ccccc1 (0.833333 µM) | -0.0802 | 105% (inactive)
30 | COC(=O)C1=C(C)NC(C)=C([N+](=O)[O-])[C@@H]1c1ccccc1C(F)(F)F (racemic) (10 µM) | 0.192 | 91.8% (inactive)
31 | C=CC(=O)Nc1cc2c(Nc3ccc(F)c(Cl)c3)ncnc2cc1OCCCN1CCOCC1 [canertinib] (10 µM) | -0.116 | 107% (inactive)
32 | COc1cc(-c2ccc(=O)[nH]n2)ccc1OC(F)F [zardaverine] (10 µM) | 0.289 | 83.5% (inactive)
33 | C=CC(N)CCC(=O)O (stereo not given) [vigabatrin] (10 µM) | 0.188 | 99.5% (inactive)
34 | COc1cc(N2CCC(N3CCN(C)CC3)CC2)ccc1Nc1ncc(Cl)c(Nc2ccccc2S(=O)(=O)C(C)C)n1 (0.833333 µM) | 0.115 | 102% (inactive)
35 | Clc1ccc([C@]23CNC[C@H]2C3)cc1Cl [amitifadine] (10 µM) | 0.0575 | 110% (inactive)
36 | CN(C)CCCCSC(=N)N (10 µM) | 0.0735 | 100% (inactive)
37 | Cc1cc(NS(=O)(=O)c2ccc(N)cc2)no1 [sulfamethoxazole] (10 µM) | 0.128 | 94.5% (inactive)
38 | CC(=O)Oc1ccccc1C(=O)Nc1ncc([N+](=O)[O-])s1 [nitazoxanide] (10 µM) | 0.224 | 88% (inactive)
39 | Cc1cc2nc3c(=O)[nH]c(=O)nc-3n(C[C@H](O)[C@H](O)[C@H](O)CO)c2cc1C [riboflavin] (10 µM) | 0.208 | 102% (inactive)
40 | CC(=O)c1ccc2c(c1)N(CCCN1CCN(CCO)CC1)c1ccccc1S2 [acetophenazine] (10 µM) | 0.201 | 96.5% (inactive)

Row | SMILES | morphology score [1] | SARS-CoV-2 infection rate [2]
41 | COc1cc(N2CCOCC2)ccc1Nc1ncc(Cl)c(Nc2ccccc2NS(C)(=O)=O)n1 (10 µM) | -0.034 | 103% (inactive)
42 | C[C@@H]1C/C=C/C=C/C=C/C=C/[C@H](O[C@@H]2O[C@H](C)[C@@H](O)[C@H](N)[C@@H]2O)C[C@@H]2O[C@](O)(C[C@@H](O)C[C@H]3O[C@@H]3/C=C/C(=O)O1)C[C@H](O)[C@H]2C(=O)O [natamycin] (10 µM) | 0.0781 | 108% (inactive)
43 | c1ccc(Oc2cccnc2)cc1 (10 µM) | 0.0741 | 103% (inactive)
44 | COc1cc([C@@H]2c3cc4c(cc3[C@@H](O[C@@H]3O[C@@H]5CO[C@@H](C)O[C@H]5[C@H](O)[C@H]3O)[C@H]3COC(=O)[C@H]23)OCO4)cc(OC)c1O [etoposide] (10 µM) | -0.114 | 104% (inactive)
45 | CCCCCCCCCCCCCCCC[n+]1ccn(Cc2ccccc2)c1C (0.833333 µM) | 0.0516 | 104% (inactive)
46 | COc1cc(OC)c2c(=O)[nH]c(-c3cc(C)c(OCCO)c(C)c3)nc2c1 [apabetalone] (0.833333 µM) | 0.0872 | 106% (inactive)
47 | OCCn1cc(-c2ccc3c(c2)CC/C3=N\O)c(-c2ccncc2)n1 (10 µM) | 0.0962 | 79.5% (inactive)
48 | COc1cccc(C2(O)CCCCC2CN(C)C)c1 (stereo not given) (10 µM) | 0.17 | 104% (inactive)
49 | CN(C)CCN1C(=O)c2cccc3cc(N)cc(c23)C1=O [amonafide] (0.833333 µM) | 0.15 | 102% (inactive)
50 | O=S(=O)(O)c1ccc2[nH]c(-c3ccccc3)nc2c1 [phenylbenzimidazole-sulfonic-acid] (10 µM) | 0.087 | 104% (inactive)
51 | COc1cc2nccc(Oc3ccc(NC(=O)NC4CC4)c(Cl)c3)c2cc1C(N)=O [lenvatinib] (10 µM) | 0.239 | 100% (inactive)
52 | O=C(O)[C@H](Cc1c[nH]c2ccccc12)N1C(=O)c2ccccc2C1=O (10 µM) | -0.0791 | 115% (inactive)
53 | Cc1cc(CCCOc2c(C)cc(-c3noc(C(F)(F)F)n3)cc2C)on1 [pleconaril] (10 µM) | -0.0431 | 108% (inactive)
54 | O=C(Nc1ccccc1C(=O)NC1CCCCNC1=O)c1cc2ccccc2s1 (stereo not given) (10 µM) | 0.0242 | 99.5% (inactive)
55 | Nc1ncc(Cc2ccc(Br)cc2)s1 (10 µM) | 0.13 | 102% (inactive)
56 | CC(C)(C(=O)O)c1ccc(C(O)CCCN2CCC(C(O)(c3ccccc3)c3ccccc3)CC2)cc1 (stereo not given) [fexofenadine] (10 µM) | -0.361 | 122% (inactive)
57 | CC(C)C[C@H](NC(=O)[C@@H]1CCCN1)C(=O)NCC(N)=O [prolylleucylglycinamide] (10 µM) | 0.103 | 99% (inactive)
58 | C[C@H](Cc1ccc2c(c1)OC(C(=O)O)(C(=O)O)O2)NC[C@H](O)c1cccc(Cl)c1 (10 µM) | 0.159 | 93.5% (inactive)
59 | CCCn1cnc2c1c(=O)n(CCCCC(C)=O)c(=O)n2C [propentofylline] (10 µM) | 0.065 | 102% (inactive)
60 | COc1cc(C)[nH]c(=O)c1CNC(=O)c1c(C)n([C@H](C)C2CCOCC2)c2ccccc12 (10 µM) | 0.0908 | 96.5% (inactive)

— the supplement of paper PMC13380429
